The full ranking holds about 110,000 compounds; the median of “z-score” is about -0.1, and the highest 2% start at about 2. The sample as a whole holds a higher share of the highest values than the screen did. Calls of active or inactive are those of the source.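 The calls were made as follows: active = z-score in the third read window above 3 or below -3; inactive = the rest.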

Metabotropic glutamate receptor 8 (Rattus norvegicus), sequence (P70579 whole entry, looked up): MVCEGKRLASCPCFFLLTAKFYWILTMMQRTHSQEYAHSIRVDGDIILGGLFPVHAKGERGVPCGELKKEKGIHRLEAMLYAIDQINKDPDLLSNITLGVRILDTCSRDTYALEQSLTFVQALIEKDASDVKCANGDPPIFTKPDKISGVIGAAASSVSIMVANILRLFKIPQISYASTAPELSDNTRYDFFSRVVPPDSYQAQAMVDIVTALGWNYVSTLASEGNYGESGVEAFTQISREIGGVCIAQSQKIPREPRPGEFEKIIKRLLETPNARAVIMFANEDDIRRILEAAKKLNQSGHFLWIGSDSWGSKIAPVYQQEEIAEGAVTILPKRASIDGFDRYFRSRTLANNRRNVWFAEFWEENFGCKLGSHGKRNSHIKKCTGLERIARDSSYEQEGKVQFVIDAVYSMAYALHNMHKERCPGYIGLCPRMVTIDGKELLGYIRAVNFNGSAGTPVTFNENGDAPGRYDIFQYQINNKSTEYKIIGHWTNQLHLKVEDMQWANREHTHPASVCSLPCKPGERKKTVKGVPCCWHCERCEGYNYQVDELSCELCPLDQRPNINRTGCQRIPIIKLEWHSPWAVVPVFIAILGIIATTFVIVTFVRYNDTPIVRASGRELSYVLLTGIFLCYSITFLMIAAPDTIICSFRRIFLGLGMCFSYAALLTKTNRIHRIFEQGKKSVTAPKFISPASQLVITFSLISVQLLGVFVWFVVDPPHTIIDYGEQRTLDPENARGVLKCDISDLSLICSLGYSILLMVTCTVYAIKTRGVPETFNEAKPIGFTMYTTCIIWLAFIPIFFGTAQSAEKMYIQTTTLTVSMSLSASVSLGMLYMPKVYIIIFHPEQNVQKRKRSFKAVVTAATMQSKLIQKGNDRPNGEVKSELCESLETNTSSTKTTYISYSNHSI

This assay concerns the target Metabotropic glutamate receptor 8 (Rattus norvegicus) (UniProt P70579). Nature of the assay: rat mGluR8 modulators via GIRK flux, primary screen, cell-based, thallium flux, HTS (AID 488969). As to conditions: HEK293 rat mGluR8, GIRK (G protein-gated inwardly rectifying potassium channel) thallium flux, FluoZin2; at 10 µM; stronger effect = higher value; submaximal glutamate (EC20) added with thallium.
Regarding `CCCOC(=O)c1ccc(NC(=O)Oc2ccccc2)cc1`, the z-score is 0.454.
Consider `CCOc1ccc(-c2nnc(NC(=O)CCCOc3cccc(C)c3)o2)cc1`, for which the z-score was 3.62 (active).
To `CC(C)(C)NC(=O)C(=O)NNC(=O)c1ccc(C(C)(C)C)cc1` belongs 5.3 (active); to `COC(=O)c1cn(CC(=O)N2CCCCC2C)c2ccccc12` (configuration not stated), -0.213; to `Cc1c(Cl)cccc1NC(=S)N1CCN(Cc2ccc3c(c2)OCO3)CC1`, 0.334.
To `CC(C)CNC(=S)NC(=O)c1ccc([N+](=O)[O-])cc1` belongs 6.28 (active); to `CC(C)Cn1c(=O)c(C(=O)N/N=C/c2cccc(F)c2)c(O)c2ccccc21`, 0.163.
To `N=c1n(Cc2ccccc2)c2ccccc2n1CC(O)c1ccccc1` (configuration not stated) belongs 0.899; to `CCOc1ccc(C(F)(F)F)cc1NC(=O)c1ccc(OC)c([N+](=O)[O-])c1`, 0.372.
With `COC(=O)c1sccc1NC(=O)CSc1ccccc1NS(=O)(=O)c1cc(Cl)ccc1Cl`, the z-score is 8.63 (active).
To `CSc1nc2ccc(NC(=O)c3nn(C(C)C)c(=O)c4ccccc34)cc2s1` belongs -0.391.
To `COc1ccc2nc(NC(C)=O)sc2c1` belongs -0.0562; to `Cn1c(N2CCCC2)nc2c1c(=O)n(Cc1ccc(Cl)cc1)c(=O)n2C`, 3.05 (active).
To `Cc1ccc(C)c(NC(=S)NNC(=O)c2csc(C)c2C)c1` belongs 2.09; to `CCc1ccccc1N(CC(=O)O)S(C)(=O)=O`, 0.424.
`Cc1nc2cc(C(=O)OCC(=O)Nc3cccc(Cl)c3)ccc2n1-c1ccccc1`: the z-score is 2.18.
The result for `CN1CCN(C(=O)c2sc(=S)n(-c3ccccc3)c2N)CC1` reads 11.1 (active); that for `COc1ccc(CC(=O)NCCc2ccc(S(N)(=O)=O)cc2)cc1`, 0.445.
The result for `O=C(CCCn1c(=S)[nH]c2cc3c(cc2c1=O)OCO3)N1CCN(c2ccc(F)cc2)CC1` reads -0.237; that for `COc1cc(OC)cc(-c2cc3nc(C)c(CCC(=O)O)c(=O)n3[nH]2)c1`, 0.713.
In turn, `COc1ccc(S(=O)(=O)N2CCC(c3cc(-c4cccc5ccccc45)n[nH]3)CC2)cc1` gave a z-score of 2.15.
The result for `Cn1nnnc1SCC(=O)Nc1ccccc1C(=O)NC1CC1` reads 0.311; that for `O=C(NCc1ccco1)C(Cc1ccccc1)NS(=O)(=O)c1cccc2nsnc12` (configuration not stated), -0.0409.
To `CCOC(=O)c1cnc(SC)nc1N` belongs -0.0813; to `CC1CCCN(C(=O)CN2CCN(C(=O)c3ccco3)CC2)C1` (configuration not stated), 0.124.
For the compound `Cc1ccc(C(=O)NC(=S)N2CCN(c3ccc([N+](=O)[O-])cc3)CC2)cc1`, the z-score is 0.426.
To `COc1ccc(Br)cc1S(=O)(=O)N1CCCC1` belongs -0.0684.
To `Nc1nnc(C(=O)c2ccccc2N)s1` belongs 4.29 (active).
To `COc1cnc(-c2ccccn2)nc1Sc1ccc(Cl)cc1` belongs -0.328; to `CCCCNC(=S)N=Nc1c(O)n(Cc2ccccc2)c2ccccc12`, 3.24 (active).
Take `COc1ccccc1C(c1nnnn1CCc1ccccc1)N1CCCCCC1` (configuration not stated): the z-score was 2.68.
To `CC1(C)NC(=O)N(CC(O)COc2ccc(-c3ccccc3)cc2)C1=O` (configuration not stated) belongs -0.0166; to `Cc1cccc(C)c1NC(=S)NC(=O)CCc1ccccc1`, 1.73.
To `COc1ccc(C(=O)N2CCC(C(=O)c3ccc(F)cc3)CC2)cc1` belongs -1.67.
The result for `CCOC(=O)N1CCN(C(=O)CSc2ncccn2)CC1` reads 0.107.
In turn, `Oc1cnc2ccccc2c1CN1CCOCC1` showed a z-score of -0.0791.
The result for `Cc1[nH]c(=O)[nH]c(=O)c1NC(=O)c1sc2nc3c(C)cccc3cc2c1N` reads -0.256; that for `Cc1csc(NC(=O)C2CCCC2)n1`, 0.0786; that for `Cc1ccc(/C=C(\NC(=O)c2ccc(C)cc2)c2nc(=S)[nH][nH]2)cc1`, 0.31.
The compound `C/C(=N\NC(=O)OC(C)(C)C)c1cccc([N+](=O)[O-])c1` showed a z-score of -0.272.
The result for `CCN(CC)C(=O)C(Sc1ccccc1)c1ccccc1` (configuration not stated) reads 0.926; that for `O=c1[nH]c2sc3c(c2c(=O)n1Cc1ccccc1)CCC3`, -0.117; that for `Fc1ccc(CNC(=S)Nc2ccc(Cl)cc2Cl)cc1`, 0.134.
To `CCOCCCNC(=O)CCCOc1ccccc1` belongs 0.0157.
To `CCNC(=S)N/N=C(\C)c1cccc([N+](=O)[O-])c1` belongs 0.559; to `Cc1cc(SCC(=O)c2cc(C)n(C)c2C)nc2ccccc12`, -0.0351; to `COc1cc(CNc2nc(C)c([N+](=O)[O-])c(C)c2C#N)cc(OC)c1`, -0.18.
Consider `c1ccc(OCCCN2CCCC2)cc1`, for which the z-score is 0.00842.
The result for `COc1ccc(OCC(O)Cn2c(Nc3ccccc3)nc3c2c(=O)n(C)c(=O)n3C)cc1` (configuration not stated) reads -0.45.
The result for `CCn1c(=O)n(Cc2ccco2)c(=N)c2c3c(sc21)COC(C)(C)C3` reads -0.025; that for `CCOc1ccc2nc(NC(=O)C3CCCN(S(=O)(=O)c4cccs4)C3)sc2c1` (configuration not stated), 0.284.
The result for `CC1(C)Oc2nc3ccccc3n2/C1=C\C#N` reads -0.233; that for `CCCn1c(Nc2ccccc2)nc2ccccc21`, -0.0673; that for `Cc1cccc(NS(=O)(=O)c2ccc3c(c2)OCCO3)c1`, 2.76.
Regarding `CC(C)C1Cc2c(sc3c2c(=O)n(Cc2ccccc2)c2nncn32)CO1` (configuration not stated), the z-score is -3.44 (active).
`Cc1cc(C)n2nc(C(=O)OCC(=O)c3cc(C)n(C)c3C)nc2n1` had a z-score of -0.164.
The result for `CC(=O)c1ccc(Cc2ncc(C(F)(F)F)cc2Cl)s1` reads -0.823; that for `Cn1c(C(=O)NCc2ccccn2)cc2c(=O)n(C)c3ccccc3c21`, 0.138.
The result for `CCOc1ccc(-n2c(C)nc3cc(C(=O)NCc4ccco4)ccc32)cc1` reads 0.364; that for `CC(=O)Nc1ccc(N2CCCCC2)c(C(=O)Nc2cccc(C)c2)c1`, -0.0504; that for `COc1ccc(C(=O)/C=C/c2cn(CN3CCN(C)CC3)c3ccccc23)cc1`, -0.629.
`O=C(NCCO)NC(=S)c1ccccc1` returned a z-score of -0.169.
To `Cn1nnnc1SCC(=O)N(C1CCCCC1)C1CCCCC1` belongs 2.45; to `O=C(NNC(=S)NC(=O)c1ccccc1[N+](=O)[O-])c1ccccc1Cl`, -0.333.
In turn, `CC(=O)Nc1cc(C(F)(F)F)ccc1Oc1cccc(Br)c1` had a z-score of -0.653.
The result for `CCNC(=S)NNC(=O)c1ccccc1Cl` reads -0.211; that for `N#Cc1ccc(OCC(=O)N/N=C2\CCc3ccccc32)cc1`, -0.239.
The result for `Cc1ccc(C(=O)O)cc1S(=O)(=O)N1CCOCC1` reads -0.267.
On to `COC(=O)C1C2C=CC3(CN(C4CCCC4)C(=O)C13)O2` (configuration not stated), for which the z-score was determined as -1.65.
The result for `CCCN1CCC(NC(=O)Nc2ccccc2C(=O)OC)CC1` reads -0.336.
To `CCN(C(=O)c1cc2ccccc2oc1=O)c1cccc(C)c1` belongs 0.00276; to `CCOC(=O)c1ccccc1NC1c2ccccc2C(=O)N1C1CCN(C(=O)OCC)CC1` (configuration not stated), -0.69; to `CCCNC(=S)Nc1ccc(Oc2ccccc2)cc1`, 0.463.
The result for `CC(C)OC(=O)c1cc2c(ccn2C)n1CC(=O)N(Cc1ccccc1)c1ccc(F)cc1` reads -0.00352.
In turn, `COC(=O)c1cc2ccccn2c2c(C(=O)OC)c(C(=O)OC)cc1-2` yielded a z-score of 0.219.
The result for `Cc1ccc(NC(=O)COn2nnc3ccc(S(=O)(=O)N(C)C)cc32)cc1F` reads 3.29 (active).
To `CCCCCCOC(=O)/C=C/c1c(C)[nH]c(=O)[nH]c1=O` belongs -0.139; to `CCOC(=O)C1CCCN(C(=O)CN2C(=O)COc3ccc(C(C)(C)C)cc32)C1` (configuration not stated), -1.06; to `O=C(CSCCO)Nc1ccccc1`, 3.04 (active).
As to `O=C(Nc1ccc2c(c1)OCO2)C1CCN(Cc2cnn(-c3ccccc3)c2-n2cccc2)CC1`, the z-score was -0.13.
The compound `Cc1ccc(C(=O)NC(=S)/C=C2\N(C)c3ccccc3C2(C)C)cc1` had a z-score of 2.66.
The result for `CCc1nnc(NS(=O)(=O)c2ccc(NC(=S)NC(=O)c3ccc(F)cc3)cc2)s1` reads 0.102.
To `CCOc1ccc(OCC)c(NC(=O)c2[nH]c(C)c(C(C)=O)c2C)c1` belongs 0.862; to `CC1CCN(C(=S)NCCc2ccccc2)CC1`, -0.0312.
Compound `O=C(Nc1ccccc1)c1cccc(C(F)(F)F)c1` showed a z-score of -0.053.
To `COCC(C)n1c(C)cc(C(=O)COC(=O)c2oc3ccccc3c2C)c1C` (configuration not stated) belongs -0.927.
The compound `O=C(O)c1ccccc1NC(=S)NC(NC(=O)c1ccccc1[N+](=O)[O-])C(Cl)(Cl)Cl` (configuration not stated) yielded a z-score of -0.103.
The result for `COc1cc(/C(C)=N/NC(=S)NC(C)C)cc(OC)c1OC` reads -0.0595; that for `CN(C)CCN1C(=O)c2oc3ccc(F)cc3c(=O)c2C1c1ccncc1` (configuration not stated), -0.265.
The result for `CNC(=S)N/N=C(\C)c1cccc([N+](=O)[O-])c1` reads -0.339; that for `CCn1c(SCc2nc3ccccc3c(=O)[nH]2)nc2ccccc2c1=O`, -0.672; that for `Cc1ccc([N+](=O)[O-])cc1NC(=O)c1ccc(C(C)(C)C)cc1`, -1.53.
Turning to `O=C(O)c1cccc(-n2cnnn2)c1`, the z-score is -0.667.
To `O=C(CNc1ccc(C(F)(F)F)cc1[N+](=O)[O-])OCC(=O)c1ccccc1` belongs -0.875; to `Cc1ccccc1-n1nc(CSc2nc3ccccc3[nH]2)c(-c2ccccc2)c1N`, -0.755; to `COC(=O)Cn1c(=NC(=O)c2ccc(OC)c(OC)c2)sc2cc(OC)ccc21`, -0.167.
`Cc1cc(C)c2oc(-c3ccc(C)c(NC(=S)NC(=O)c4cccs4)c3)nc2c1`: the z-score was 3.57 (active).
To `Cc1ccc(C2CC2C(=O)NNC(=S)Nc2cccc(Cl)c2)cc1` (configuration not stated) belongs 5.51 (active).
The compound `O=C(CSc1nc2cc(C(F)(F)F)ccc2n1Cc1ccccc1)NC1CCS(=O)(=O)C1` (configuration not stated) came in with a z-score of -0.137.
To `COc1ccc(-c2nc3c(c(=O)n(C)c(=O)n3C)n2CC2CC(c3ccccc3)=NO2)cc1OC` (configuration not stated) belongs 2.08.
The result for `CCc1ccccc1NC(=O)CSc1nc2n[nH]c(C)c2c(=N)n1-c1cccc(OC)c1` reads 0.747; that for `CCOC(=O)c1c(C)[nH]c(C(=O)COC(=O)CNC(=O)c2ccc(Cl)cc2Cl)c1C`, -0.202.
The result for `CC(C)N=c1scc(-c2ccco2)n1/N=C/c1ccc(O)c(O)c1` reads 1.68; that for `CC1(C)Cc2[nH]c(=O)c(C#N)cc2CS1`, 0.0257; that for `O=C(Nc1ccccc1)c1ccc(OC(=O)c2cc3ccccc3o2)cc1`, -0.284.
Turning to `Cc1cccc(NC(=O)c2cc3ccccc3o2)c1`, the z-score was -1.37.
`COCCN=c1scc(-c2cc(OC)ccc2OC)n1/N=C/c1c[nH]c2ccccc12` yielded a z-score of -0.343.

The record behind these values is PubChem BioAssay AID488969 (Vanderbilt High Throughput Screening Facility, 2010).
